Source: PubChem BioAssay (Tox21)
Unmarked numbers belong to inactive results. Records with an inconclusive call do not appear. Entries that show only a call come without a potency. Calls of active or inactive are those of the source. Unless noted, the call rests on the fitted dose curve; in most records, active means well fitted curve in the direction sought with a large enough effect in the repeat runs; inconclusive means weak or mixed curves; inactive means no such curve, though single readings can be large; an effect the other way counts as inactive or inconclusive.

Key:
[1] = qHTS assay to identify small molecule agonists of the androgen receptor (AR) signaling pathway in the presence of an antagonist - cell viability counter screen (AID 1259379); further: nearly all actives have a fitted effect of over 25% in size; further: potency means the concentration at half of the fitted maximal effect
Procedure, shortened: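 Cells: MDA-kb2 (MMTV-luc, AR and GR elements), 3,000/well, 5 hr settle. Added: nilutamide 3.0uM final, then compounds (15 conc.). Incubation: 16 hr, 37C, no CO2. Read-out: CellTiter-Fluor, 1 hr, fluorescence.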

[2] = qHTS assay to identify small molecule agonists of the estrogen receptor beta (ER-beta) signaling pathway - cell viability counter screen (AID 1259380); further: nearly all actives have a fitted effect of over 30% in size; further: potency means the concentration at half of the fitted maximal effect
Procedure, shortened: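 HEK293T ER-beta-UAS-bla; 2% CS-FBS; 6 hr pre-plate, 16 hr cpd at 37C/5% CO2; LiveBLAzer read first, then CellTiter-Glo 30 min RT, luminescence.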

[3] = target: Androgen receptor (Homo sapiens) (UniProt P10275); assay: qHTS assay to identify small molecule agonists of the androgen receptor (AR) signaling pathway in the presence of an antagonist (AID 1259381; calls by dose curve; further: nearly all actives have a fitted effect of over 15% in size)
Androgen receptor (Homo sapiens), sequence (P10275 whole entry, looked up): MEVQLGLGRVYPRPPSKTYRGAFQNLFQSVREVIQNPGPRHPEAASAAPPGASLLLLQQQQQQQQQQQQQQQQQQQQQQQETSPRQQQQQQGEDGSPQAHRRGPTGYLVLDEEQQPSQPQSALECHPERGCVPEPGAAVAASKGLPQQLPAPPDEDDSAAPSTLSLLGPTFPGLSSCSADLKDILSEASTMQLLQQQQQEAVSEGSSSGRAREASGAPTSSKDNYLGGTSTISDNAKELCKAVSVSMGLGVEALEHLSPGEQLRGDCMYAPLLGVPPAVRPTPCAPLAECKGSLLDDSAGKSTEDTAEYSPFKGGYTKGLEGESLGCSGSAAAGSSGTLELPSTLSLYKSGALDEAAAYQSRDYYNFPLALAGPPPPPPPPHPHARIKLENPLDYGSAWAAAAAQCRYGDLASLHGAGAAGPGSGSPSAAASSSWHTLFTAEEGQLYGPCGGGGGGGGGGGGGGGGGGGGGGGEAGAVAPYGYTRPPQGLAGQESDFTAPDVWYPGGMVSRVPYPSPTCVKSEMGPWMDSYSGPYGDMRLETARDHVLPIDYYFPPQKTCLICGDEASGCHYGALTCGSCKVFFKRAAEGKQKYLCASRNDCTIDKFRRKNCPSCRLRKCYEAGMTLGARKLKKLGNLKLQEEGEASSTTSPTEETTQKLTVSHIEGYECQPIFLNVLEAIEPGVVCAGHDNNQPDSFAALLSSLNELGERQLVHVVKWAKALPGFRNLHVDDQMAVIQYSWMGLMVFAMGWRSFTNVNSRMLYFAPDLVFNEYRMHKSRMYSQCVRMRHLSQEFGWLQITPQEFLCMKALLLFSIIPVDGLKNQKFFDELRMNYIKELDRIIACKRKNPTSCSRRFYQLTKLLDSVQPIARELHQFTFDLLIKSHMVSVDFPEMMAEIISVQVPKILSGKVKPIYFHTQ
Procedure, shortened: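 MDA-kb2 cells, 3,000/well, rested 5hr at 37C/0% CO2 → nilutamide 3.0uM final or buffer → compounds, 15 conc. → 16hr at 37C → ONE-Glo, 30min RT → luminescence.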

[4] = qHTS assay to identify small molecule agonists of the estrogen receptor alpha (ER-alpha) signaling pathway in the presence of an antagonist - cell viability counter screen (AID 1259386);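 further: cells exposed to compounds for 22 h at 37 °C before the viability read; nearly all actives have a fitted effect of over 30% in size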; further: potency means the concentration at half of the fitted maximal effect
Procedure, shortened: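 VM7Luc4E2, stripped-serum pre-culture 5 d; 24hr plating; +ICI-182,780 10.0nM final; cpds 15 conc, 22hr, 37C/5% CO2; CellTiter-Fluor added at 21hr, fluorescence 1hr later.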

[5] = target: Progesterone receptor (Homo sapiens) (UniProt P06401); assay: qHTS assay to identify small molecule agonists of the progesterone receptor (PR) signaling pathway (AID 1346784; calls by dose curve; further: nearly all actives have a fitted effect of over 30% in size)
Progesterone receptor (Homo sapiens), sequence (P06401 whole entry, looked up): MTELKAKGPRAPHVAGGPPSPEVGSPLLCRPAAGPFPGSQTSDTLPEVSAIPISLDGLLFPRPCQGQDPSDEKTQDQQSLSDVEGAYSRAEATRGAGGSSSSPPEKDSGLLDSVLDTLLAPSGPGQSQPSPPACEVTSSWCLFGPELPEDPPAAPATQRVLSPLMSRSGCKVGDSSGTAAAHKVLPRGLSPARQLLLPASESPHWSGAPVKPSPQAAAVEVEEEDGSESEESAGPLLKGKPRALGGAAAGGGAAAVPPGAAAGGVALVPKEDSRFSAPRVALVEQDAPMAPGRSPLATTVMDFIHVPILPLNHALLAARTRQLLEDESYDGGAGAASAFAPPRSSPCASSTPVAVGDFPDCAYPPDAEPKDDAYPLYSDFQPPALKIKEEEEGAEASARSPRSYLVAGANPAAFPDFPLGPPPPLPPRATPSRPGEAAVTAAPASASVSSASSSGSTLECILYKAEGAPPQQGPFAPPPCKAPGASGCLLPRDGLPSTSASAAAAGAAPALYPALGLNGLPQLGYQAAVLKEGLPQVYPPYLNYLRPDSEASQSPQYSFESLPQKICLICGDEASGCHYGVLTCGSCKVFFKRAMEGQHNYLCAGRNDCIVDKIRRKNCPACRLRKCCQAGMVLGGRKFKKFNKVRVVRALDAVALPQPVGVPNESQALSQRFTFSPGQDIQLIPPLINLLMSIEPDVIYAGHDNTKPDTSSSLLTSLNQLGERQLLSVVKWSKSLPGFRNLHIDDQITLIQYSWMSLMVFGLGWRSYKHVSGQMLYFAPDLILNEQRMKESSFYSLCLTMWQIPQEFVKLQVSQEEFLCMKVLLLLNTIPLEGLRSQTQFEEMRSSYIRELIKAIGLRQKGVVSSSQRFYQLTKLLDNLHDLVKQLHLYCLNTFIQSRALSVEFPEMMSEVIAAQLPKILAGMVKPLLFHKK
Procedure, shortened: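 Reporter assay, GripTite PR-UAS-bla HEK 293T cells: 16 hr exposure to DMSO-dissolved compounds at 37C, 5% CO2, in steroid-depleted (2% charcoal-stripped FBS) medium; beta-lactamase measured by FRET fluorescence.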

[6] = qHTS assay to identify small molecule agonists of the TGF-beta/Smad signaling pathway - cell viability counter screen (AID 1346829); further: nearly all actives have a fitted effect of over 45% in size; further: potency means the concentration at half of the fitted maximal effect
Procedure, shortened: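 SBE-bla HEK 293T cells plated overnight, compound exposure 5 hr at 37 C. Viability read in the same wells by CellTiter-Glo luminescence after 30 min at room temperature, following the beta-lactamase read.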

[7] = qHTS assay to identify small molecule agonists of the TGF-beta/Smad signaling pathway (AID 1346859; active means well fitted activation curve with a large enough effect in the signal ratio in the repeat runs, not every such curve was filed as active; the % refers to the signal ratio; further: series mostly up to about 77 µM)
Procedure, shortened: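 Screening used HEK 293T SBE-bla cells at 4,000/well. Test agents: 5 hr, 37 C. Detection: FRET substrate, 2 hr RT, then excitation 405 nm with emissions at 460 and 530 nm.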

[8] = qHTS assay to identify small molecule antagonists of the estrogen receptor beta (ER-beta) signaling pathway - cell viability counter screen (AID 1259382); further: nearly all actives have a fitted effect of over 55% in size; further: potency means the concentration at half of the fitted maximal effect
Procedure, shortened: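 Cells: ER-beta-UAS-bla HEK293T, 2,000/well, 2% CS-FBS, 6 hr settle. Cpd + E2 (1nM final), 16 hr, 37C/5% CO2. Bla FRET substrate 2 hr RT, then CellTiter-Glo 30 min RT, luminescence.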

[9] = target: Estrogen receptor (Homo sapiens) (UniProt P03372); assay: qHTS assay to identify small molecule agonists of the estrogen receptor alpha (ER-alpha) signaling pathway in the presence of an antagonist (AID 1259383; calls by dose curve; further: top concentration of the series differs between compounds; nearly all actives have a fitted effect of over 15% in size)
Estrogen receptor (Homo sapiens), sequence (P03372 whole entry, looked up): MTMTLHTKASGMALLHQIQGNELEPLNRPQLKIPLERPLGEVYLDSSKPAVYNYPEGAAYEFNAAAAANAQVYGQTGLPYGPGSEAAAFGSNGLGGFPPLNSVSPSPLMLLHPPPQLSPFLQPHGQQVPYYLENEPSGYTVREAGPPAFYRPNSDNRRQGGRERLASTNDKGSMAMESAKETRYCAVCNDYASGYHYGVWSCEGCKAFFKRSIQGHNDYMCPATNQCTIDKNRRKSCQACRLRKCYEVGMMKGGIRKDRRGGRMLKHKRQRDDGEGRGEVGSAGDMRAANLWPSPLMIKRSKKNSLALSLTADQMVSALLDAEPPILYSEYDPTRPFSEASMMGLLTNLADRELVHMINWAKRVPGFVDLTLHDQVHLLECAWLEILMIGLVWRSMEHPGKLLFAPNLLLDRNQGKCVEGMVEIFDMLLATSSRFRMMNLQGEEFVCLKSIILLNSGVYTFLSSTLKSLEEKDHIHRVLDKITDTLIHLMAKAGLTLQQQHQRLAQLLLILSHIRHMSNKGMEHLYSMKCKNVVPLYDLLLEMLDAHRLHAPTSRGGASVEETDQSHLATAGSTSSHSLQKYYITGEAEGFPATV
Procedure, shortened: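 VM7Luc4E2, endog. ER-alpha + 4×ERE-luc; charcoal-stripped FBS, phenol red-free, 5 d; 24hr plating; +10.0nM ICI-182,780 (final); cpds 15 conc, 22hr, 37C/5% CO2; ONE-Glo luminescence.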

[10] = qHTS assay to identify small molecule antagonists of the progesterone receptor (PR) signaling pathway - cell viability counter screen (AID 1346798); further: nearly all actives have a fitted effect of over 50% in size; further: potency means the concentration at half of the fitted maximal effect
Procedure, shortened: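 In the same plates used for the beta-lactamase readout, cell viability of compound- and R5020-treated PR-UAS-bla HEK293T cells (16 hr, 37C) was assessed by CellTiter-Glo luminescence.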

[11] = qHTS assay to identify small molecule agonists of the progesterone receptor (PR) signaling pathway - cell viability counter screen (AID 1346799; calls by dose curve; further: nearly all actives have a fitted effect of over 45% in size; further: potency means the concentration at half of the fitted maximal effect)
Procedure, shortened: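 Multiplexed viability read: CellTiter-Glo luminescence, 30 min RT, following LiveBLAzer FRET measurement on PR-UAS-bla HEK293T cells exposed to compounds 16 hr.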

[12] = qHTS assay to identify small molecule antagonists of the TGF-beta/Smad signaling pathway - cell viability counter screen (AID 1346824); further: nearly all actives have a fitted effect of over 50% in size
Procedure, shortened: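 SBE-bla HEK 293T cells, incubated overnight, then compound plus 0.25 ng/mL TGF-beta1 (stock added) for 5 hr at 37 C. Viability was read in the same wells by CellTiter-Glo luminescence after 30 min at room temperature.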

[13] = Human pregnane X receptor (PXR) small molecule agonists, qHTS cell viability counter screen (AID 1346977); further: nearly all actives have a fitted effect of over 50% in size; further: potency means the concentration at half of the fitted maximal effect
Procedure, shortened: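 In each well, the PXR reporter HepG2 line was checked for viability: CellTiter-Fluor reagent added 23hr post-dosing, fluorescence read after 1hr incubation at 37C.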

[14] = qHTS assay to identify small molecule agonists or antagonists of the thyroid stimulating hormone receptor (TSHR) signaling pathway - wild type cell line counter screen (AID 1259384; calls by dose curve)
Procedure, shortened: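 Wild-type Hek293 cells, 800/well, 18 h at 37C, then compound with Ro20-1724 for 30 min RT. cAMP by HTRF (cAMP-d2/anti-cAMP cryptate), 1 h RT, fluorescence read. 15 concentrations, triplicates.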

[15] = target: Thyrotropin receptor (Homo sapiens) (UniProt P16473); assay: qHTS assay to identify small molecule antagonists of the thyroid stimulating hormone receptor (TSHR) signaling pathway (AID 1259385; calls by dose curve; further: nearly all actives have a fitted effect of over 20% in size)
Thyrotropin receptor (Homo sapiens), sequence (P16473 whole entry, looked up): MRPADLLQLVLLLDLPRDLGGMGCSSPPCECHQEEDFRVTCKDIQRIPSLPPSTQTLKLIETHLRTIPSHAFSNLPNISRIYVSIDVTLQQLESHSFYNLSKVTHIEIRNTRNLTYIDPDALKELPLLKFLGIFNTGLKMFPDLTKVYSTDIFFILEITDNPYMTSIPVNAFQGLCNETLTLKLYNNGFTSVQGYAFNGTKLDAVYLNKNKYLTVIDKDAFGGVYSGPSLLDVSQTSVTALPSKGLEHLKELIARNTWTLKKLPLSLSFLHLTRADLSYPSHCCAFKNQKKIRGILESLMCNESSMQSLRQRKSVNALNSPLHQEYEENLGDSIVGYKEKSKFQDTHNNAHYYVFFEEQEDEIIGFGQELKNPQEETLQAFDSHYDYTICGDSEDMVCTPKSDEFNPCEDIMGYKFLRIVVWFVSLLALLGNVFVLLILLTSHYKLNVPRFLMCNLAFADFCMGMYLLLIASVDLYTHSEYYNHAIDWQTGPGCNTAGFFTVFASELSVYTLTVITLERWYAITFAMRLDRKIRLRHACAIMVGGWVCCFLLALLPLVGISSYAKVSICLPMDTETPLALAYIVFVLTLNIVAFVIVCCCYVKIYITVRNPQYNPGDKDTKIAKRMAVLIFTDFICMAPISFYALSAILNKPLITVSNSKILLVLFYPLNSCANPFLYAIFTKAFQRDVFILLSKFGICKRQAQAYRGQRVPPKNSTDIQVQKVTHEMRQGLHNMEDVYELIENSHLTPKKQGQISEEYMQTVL
Procedure, shortened: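 TSHR-HEK293 cells (800/well) plated 18 h, then compounds with Ro20-1724 and TSH at 1.5 ng/mL final, 30 min at room temperature. cAMP quantified by HTRF (cAMP-d2/anti-cAMP-cryptate, 1 h); 15 concentrations in triplicate.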

[16] = target: Thyrotropin-releasing hormone receptor (Homo sapiens) (UniProt P34981); assay: qHTS assay to identify small molecule antagonists of the thyrotropin-releasing hormone receptor (TRHR) signaling pathway (AID 1346877; active means well fitted inhibition curve with a large enough effect in the repeat runs, not every such curve was filed as active; further: series mostly up to about 51 µM)
Thyrotropin-releasing hormone receptor (Homo sapiens), sequence (P34981 whole entry, looked up): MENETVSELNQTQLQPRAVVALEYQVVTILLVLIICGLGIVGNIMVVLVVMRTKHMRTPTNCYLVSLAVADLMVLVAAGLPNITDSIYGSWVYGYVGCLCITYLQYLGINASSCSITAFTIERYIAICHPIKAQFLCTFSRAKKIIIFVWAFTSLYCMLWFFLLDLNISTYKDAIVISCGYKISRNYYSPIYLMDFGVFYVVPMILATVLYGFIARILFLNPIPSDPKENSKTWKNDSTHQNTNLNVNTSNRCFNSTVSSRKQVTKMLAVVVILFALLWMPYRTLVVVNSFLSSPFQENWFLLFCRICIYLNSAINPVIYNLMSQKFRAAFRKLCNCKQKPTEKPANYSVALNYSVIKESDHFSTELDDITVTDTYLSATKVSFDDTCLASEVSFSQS
Procedure, shortened: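 Intracellular calcium fluorescence, read kinetically every second over 3 min, reports TRH-evoked signalling in HEK293 cells carrying TRHR. Test compounds were added 5 min ahead of a 1 nM TRH challenge.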

[17] = target: Thyrotropin-releasing hormone receptor (Homo sapiens) (UniProt P34981); assay: qHTS assay to identify small molecule agonists of the thyrotropin-releasing hormone receptor (TRHR) signaling pathway (AID 1346891; calls by dose curve; further: series mostly up to about 58 µM)
Procedure, shortened: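 Readout was intracellular calcium fluorescence in TRHR-Hek293 cells. Cells were incubated 18 h, dye-loaded 2 h at 37 °C, and treated with compound in agonist mode.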

| Structure (SMILES) | Potency [1] | Potency [2] | Potency [3] | Potency [4] | Potency [5] | Potency [6] | outcome [7] | Potency [8] | Potency [9] | Potency [10] | Potency [11] | Potency [12] | Potency [13] | outcome [14] | Potency [15] | Potency [16] | Potency [17] |
| --- | --- | --- | --- | --- | --- | --- | --- | --- | --- | --- | --- | --- | --- | --- | --- | --- | --- |
| O=c1oc2ccccc2c(O)c1Cc1c(O)c2ccccc2oc1=O | inactive | 5.31 µM (active) | inactive | inactive | inactive | inactive | inactive | – | – | – | – | – | – | – | – | – | – |
| N#C/C=C/c1ccccc1 | inactive | inactive | inactive | inactive | – | inactive | inactive | inactive | inactive | inactive | inactive | inactive | inactive | – | – | – | – |
| COC12CC[C@@]3(C[C@@H]1C(C)(O)C(C)(C)C)[C@H]1Cc4ccc(O)c5c4[C@@]3(CCN1CC1CC1)[C@H]2O5 (stereo partly specified) | 60.7 µM (active) | 27.1 µM (active) | – | 60.7 µM (active) | – | 38.6 µM (active) | inactive | 54.1 µM (active) | inactive | 43 µM (active) | 38.3 µM (active) | – | 54.1 µM (active) | inactive | inactive | – | – |
| C[C@@H](Oc1ccc(Cl)cc1Cl)C(=O)O | inactive | inactive | – | inactive | inactive | inactive | – | inactive | inactive | inactive | inactive | inactive | inactive | inactive | inactive | inactive | inactive |
